This is an account of results in PubChem BioAssay (EPA / NIEHS).

Holding throughout (details): mRNA level, 48 h; actives raise or lower the signal
Read-out in experiment [1]: Bcl-2 (BID) gene, BID (gene 637)
Description: LTEA_HepaRG_BID: Life Technologies and Expression Analysis (LTEA) Assay for Bcl-2 (BID) gene using HepaRG (AID 2283476). Summed up: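 Gene expression by qRT-PCR in HepaRG cells after 48 h exposure, duplicate wells, eight half-log concentrations topping at 100 uM in 0.5% DMSO. Normalized to ACTB, GAPDH, POLR2A; bidirectional fitting relative to DMSO.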

Read-out in another experiment: Caspase-3 (Homo sapiens) (UniProt P42574)
Kind of experiment: LTEA_HepaRG_CASP3: Life Technologies and Expression Analysis (LTEA) Assay for cysteine-aspartic acid protease (CASP3) using HepaRG (AID 2283477). Put shortly: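 In HepaRG liver cells dosed for 48 h at up to 100 uM (eight-point, duplicate), CASP3 expression changes are scored by qRT-PCR. Activity is fitted in both directions with 0.5% DMSO as baseline.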

Read-out in experiment [2]: Cytochrome P450 (CYP24A1), CYP24A1 (gene 1591)
Description: LTEA_HepaRG_CYP24A1: Life Technologies and Expression Analysis (LTEA) Assay for Cytochrome P450 (CYP24A1) using HepaRG (AID 2283478). Summed up: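 Human liver HepaRG cultures receive each chemical for 48 h across an eight-point half-log series topping at 100 uM in 0.5% DMSO. Induction or suppression of CYP24A1 mRNA is scored relative to vehicle after housekeeping-gene normalization.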

Read-out in experiment [3]: Cytochrome P450 (CYP1A2), CYP1A2 (gene 1544)
Description: LTEA_HepaRG_CYP1A2: Life Technologies and Expression Analysis (LTEA) Assay for Cytochrome P450 (CYP1A2) using HepaRG (AID 2283479). Put shortly:
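Assesses CYP1A2 mRNA in human HepaRG liver cells after 48 h chemical exposure at up to 100 uM. Values come from qRT-PCR with bidirectional curve fitting relative to DMSO.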

Read-out in experiment [4]: cysteine-aspartic acid protease (CASP8), CASP8 (gene 841)
Description: LTEA_HepaRG_CASP8: Life Technologies and Expression Analysis (LTEA) Assay for cysteine-aspartic acid protease (CASP8) using HepaRG (AID 2283480). Put shortly: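 Differentiated HepaRG cells in serum-free induction medium, 48 h exposure, eight-point half-log series from 100 uM in 0.5% DMSO, duplicates. CASP8 mRNA by qRT-PCR, normalized to ACTB, GAPDH, POLR2A; bidirectional fit versus DMSO.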

Read-out in experiment [5]: Cytochrome P450 (CYP2B6), CYP2B6 (gene 1555)
Kind of experiment: LTEA_HepaRG_CYP2B6: Life Technologies and Expression Analysis (LTEA) Assay for Cytochrome P450 (CYP2B6) using HepaRG (AID 2283481). Put shortly: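 Using 48 h treatment of HepaRG cells in serum-free induction medium, concentrations spanned half-log steps from 100 uM in 0.5% DMSO vehicle. CYP2B6 mRNA induction or loss is scored by qRT-PCR against DMSO.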

Read-out in experiment [6]: Cytochrome P450 2C19 (Homo sapiens) (UniProt P33261)
Kind of experiment: LTEA_HepaRG_CYP2C19: Life Technologies and Expression Analysis (LTEA) Assay for CYP2C19 using HepaRG (AID 2283482). Put shortly: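 Human HepaRG liver cells received test chemicals for 48 h (highest 100 uM, half-log dilutions in 0.5% DMSO). CYP2C19 mRNA induction or loss is read by multiplexed qRT-PCR and fitted in both directions versus vehicle.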

Read-out in a further experiment: CYP2C8 (gene 1558)
Description: LTEA_HepaRG_CYP2C8: Life Technologies and Expression Analysis (LTEA) Assay for CYP2C8 using HepaRG (AID 2283483). Put shortly:
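Differentiated HepaRG cells in serum-free induction medium exposed 48 h in duplicate to 8 half-log concentrations from 100 uM in 0.5% DMSO. CYP2C8 mRNA by qRT-PCR normalized to ACTB, GAPDH, POLR2A; bidirectional fit versus DMSO.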

Read-out in another experiment: CYP2E1 (gene 1571)
Kind of experiment: LTEA_HepaRG_CYP2E1: Life Technologies and Expression Analysis (LTEA) Assay for CYP2E1 using HepaRG (AID 2283485). Summed up:
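HepaRG cells, plated 48 h, then exposed 48 h in serum-free induction medium to eight half-log concentrations from 100 uM in 0.5% DMSO, duplicate. CYP2E1 mRNA by qRT-PCR, normalized to ACTB/GAPDH/POLR2A; bidirectional fit versus DMSO.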

Read-out in the next experiment: CYP4A11 (gene 1579)
Description: LTEA_HepaRG_CYP4A11: Life Technologies and Expression Analysis (LTEA) Assay for CYP4A11 using HepaRG (AID 2283486). Put shortly: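 Readout is CYP4A11 mRNA induction or suppression (qRT-PCR, ACTB/GAPDH/POLR2A normalization) in human HepaRG cells after 48 h chemical treatment, concentrations to 100 uM in 0.5% DMSO, fitted bidirectionally against vehicle.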

Read-out in experiment [7]: Cytochrome P450 3A4 (Homo sapiens) (UniProt P08684)
Description: LTEA_HepaRG_CYP3A4: Life Technologies and Expression Analysis (LTEA) Assay for CYP3A4 using HepaRG (AID 2283487). Summed up:
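HepaRG, 48 h exposure, 8-pt CRC from 100 uM (half-log), 0.5% DMSO, duplicates; serum-free induction medium. Readout: CYP3A4 mRNA, qRT-PCR, ACTB/GAPDH/POLR2A normalization. Bidirectional fit vs DMSO.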

Read-out in experiment [8]: DNA damage-inducible transcript 3 (DDIT3), DDIT3 (gene 1649)
Description: LTEA_HepaRG_DDIT3: Life Technologies and Expression Analysis (LTEA) Assay for DNA damage-inducible transcript 3 (DDIT3) using HepaRG (AID 2283488). Put shortly:
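HepaRG cells, 48 h after plating, exposed 48 h in serum-free induction medium to 8 half-log concentrations up to 100 uM in 0.5% DMSO, in duplicate. DDIT3 mRNA measured by TaqMan qRT-PCR, normalized to ACTB, GAPDH and POLR2A. Fitted bidirectionally against DMSO.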

Read-out in experiment [9]: Pro-epidermal growth factor (Homo sapiens) (UniProt P01133)
Kind of experiment: LTEA_HepaRG_EGF: Life Technologies and Expression Analysis (LTEA) Assay for Epidermal growth factor (EGF) using HepaRG (AID 2283489). Put shortly:
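EGF expression changes in human HepaRG cells are scored by bidirectional fitting relative to 0.5% DMSO controls. Chemicals are tested at eight half-log concentrations up to 100 uM for 48 h in serum-free induction medium.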

Read-out in experiment [10]: Early growth response protein 1 (EGR1) transcription factor, EGR1 (gene 1958)
Description: LTEA_HepaRG_EGR1: Life Technologies and Expression Analysis (LTEA) Assay for Early growth response protein 1 (EGR1) transcription factor using HepaRG (AID 2283490). Summed up: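 Differentiated HepaRG cells in serum-free induction medium exposed 48 hours, duplicate, to 8 half-log concentrations up to 100 uM in 0.5% DMSO. EGR1 mRNA measured by TaqMan qRT-PCR, normalized to ACTB, GAPDH, POLR2A; bidirectional fit versus DMSO.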

Read-out in experiment [11]: Ezrin (EZR), EZR (gene 7430)
Kind of experiment: LTEA_HepaRG_EZR: Life Technologies and Expression Analysis (LTEA) Assay for Ezrin (EZR) using HepaRG (AID 2283491). Summed up:
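Read-out is EZR transcript level by qRT-PCR, normalized to three housekeeping genes and fitted bidirectionally against the DMSO control. Human HepaRG cells received test chemicals for 48 h at eight half-log concentrations up to 100 uM in 0.5% DMSO.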

Read-out in experiment [12]: Cytochrome P450 3A7 (Homo sapiens) (UniProt P24462)
Kind of experiment: LTEA_HepaRG_CYP3A7: Life Technologies and Expression Analysis (LTEA) Assay for CYP3A7 using HepaRG (AID 2283492). Summed up:
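Cells were thawed, plated, cultured 48 h, then treated for a further 48 h with chemicals (eight-point half-log series from 100 uM, 0.5% DMSO). RNA was isolated and CYP3A7 expression quantified by qRT-PCR normalised to ACTB, GAPDH and POLR2A.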

Read-out in the next experiment: CYP3A5 (gene 1577)
Description: LTEA_HepaRG_CYP3A5: Life Technologies and Expression Analysis (LTEA) Assay for CYP3A5 using HepaRG (AID 2283493). Summed up: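 HepaRG cells, plated 48 h then in serum-free induction medium, dosed in duplicate for 48 h with eight half-log concentrations up to 100 uM in 0.5% DMSO. Gene mRNA by Fluidigm TaqMan qRT-PCR, normalized to ACTB, GAPDH, POLR2A.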

Read-out in experiment [13]: Cytochrome P450 4A22 (Homo sapiens) (UniProt Q5TCH4)
Kind of experiment: LTEA_HepaRG_CYP4A22: Life Technologies and Expression Analysis (LTEA) Assay for Cytochrome P450 4A22 (CYP4A22) using HepaRG (AID 2283495). Summed up: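 Cryopreserved HepaRG cells, plated and cultured 48 h, then switched to serum-free induction medium and treated 48 h (duplicates, up to 100 uM, half-log steps, 0.5% DMSO). Expression change of CYP4A22 was fitted bidirectionally against vehicle.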

Read-out in experiment [14]: Fatty Acid-Binding Protein 1 (FABP1), FABP1 (gene 2168)
Kind of experiment: LTEA_HepaRG_FABP1: Life Technologies and Expression Analysis (LTEA) Assay for Fatty Acid-Binding Protein 1 (FABP1) using HepaRG (AID 2283494). Put shortly: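 Differentiated human HepaRG cells exposed 48 h in serum-free induction medium to eight half-log concentrations up to 100 uM (0.5% DMSO), duplicate. FABP1 mRNA by qRT-PCR, normalised to ACTB, GAPDH, POLR2A; bidirectional fitting against DMSO.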

Read-out in the next experiment: CYP2C9 (gene 1559)
Description: LTEA_HepaRG_CYP2C9: Life Technologies and Expression Analysis (LTEA) Assay for CYP2C9 using HepaRG (AID 2283484). Put shortly:
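Differentiated human HepaRG cells in serum-free induction medium were exposed 48 h to chemicals in 8-point half-log series from 100 uM (0.5% DMSO), in duplicate. CYP2C9 mRNA was measured by qRT-PCR, normalized to ACTB/GAPDH/POLR2A, with bidirectional fitting versus DMSO.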

Activity calls are given as the source filed them. The calls were made as follows: active = hit-call score of the fitted dose curve at least 0.9, where 1 is the maximum; inactive = score below 0.9.

Sequence of Cytochrome P450 3A7 (Homo sapiens) (P24462 whole entry, looked up): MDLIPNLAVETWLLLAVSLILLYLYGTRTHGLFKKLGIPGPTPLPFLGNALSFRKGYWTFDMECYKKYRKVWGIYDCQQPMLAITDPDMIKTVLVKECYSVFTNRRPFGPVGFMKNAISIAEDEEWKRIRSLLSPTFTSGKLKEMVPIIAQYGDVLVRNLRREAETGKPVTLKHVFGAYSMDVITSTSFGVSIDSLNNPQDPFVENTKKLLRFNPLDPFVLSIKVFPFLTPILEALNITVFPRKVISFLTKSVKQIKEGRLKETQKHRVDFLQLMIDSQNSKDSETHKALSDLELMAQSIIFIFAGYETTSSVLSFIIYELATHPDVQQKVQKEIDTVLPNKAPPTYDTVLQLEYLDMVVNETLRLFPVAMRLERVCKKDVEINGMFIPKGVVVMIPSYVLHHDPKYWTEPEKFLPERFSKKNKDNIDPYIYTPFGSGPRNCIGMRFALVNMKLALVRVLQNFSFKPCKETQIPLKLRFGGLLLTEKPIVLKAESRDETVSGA
Sequence of Caspase-3 (Homo sapiens) (P42574 whole entry, looked up): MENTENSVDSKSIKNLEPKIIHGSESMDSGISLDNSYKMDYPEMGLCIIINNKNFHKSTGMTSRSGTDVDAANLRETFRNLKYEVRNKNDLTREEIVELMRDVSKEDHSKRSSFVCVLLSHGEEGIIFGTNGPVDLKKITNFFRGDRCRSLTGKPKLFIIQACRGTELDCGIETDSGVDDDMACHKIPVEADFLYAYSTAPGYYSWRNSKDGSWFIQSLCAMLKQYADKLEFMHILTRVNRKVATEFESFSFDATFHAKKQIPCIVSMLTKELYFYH
Sequence of Cytochrome P450 3A4 (Homo sapiens) (P08684 whole entry, looked up): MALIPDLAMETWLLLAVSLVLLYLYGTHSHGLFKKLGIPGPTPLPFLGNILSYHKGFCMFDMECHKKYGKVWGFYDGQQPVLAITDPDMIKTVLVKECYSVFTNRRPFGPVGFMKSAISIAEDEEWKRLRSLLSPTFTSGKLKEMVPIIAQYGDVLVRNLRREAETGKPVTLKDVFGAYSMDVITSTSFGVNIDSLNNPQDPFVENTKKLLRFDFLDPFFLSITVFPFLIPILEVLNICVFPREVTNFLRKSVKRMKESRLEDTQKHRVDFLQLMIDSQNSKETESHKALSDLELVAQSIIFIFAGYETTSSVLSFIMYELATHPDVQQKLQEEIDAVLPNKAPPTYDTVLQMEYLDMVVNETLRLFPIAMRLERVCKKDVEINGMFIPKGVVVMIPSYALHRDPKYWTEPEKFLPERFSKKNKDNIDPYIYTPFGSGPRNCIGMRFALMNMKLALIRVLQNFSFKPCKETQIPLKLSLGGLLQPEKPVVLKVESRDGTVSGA
Sequence of Cytochrome P450 2C19 (Homo sapiens) (P33261 whole entry, looked up): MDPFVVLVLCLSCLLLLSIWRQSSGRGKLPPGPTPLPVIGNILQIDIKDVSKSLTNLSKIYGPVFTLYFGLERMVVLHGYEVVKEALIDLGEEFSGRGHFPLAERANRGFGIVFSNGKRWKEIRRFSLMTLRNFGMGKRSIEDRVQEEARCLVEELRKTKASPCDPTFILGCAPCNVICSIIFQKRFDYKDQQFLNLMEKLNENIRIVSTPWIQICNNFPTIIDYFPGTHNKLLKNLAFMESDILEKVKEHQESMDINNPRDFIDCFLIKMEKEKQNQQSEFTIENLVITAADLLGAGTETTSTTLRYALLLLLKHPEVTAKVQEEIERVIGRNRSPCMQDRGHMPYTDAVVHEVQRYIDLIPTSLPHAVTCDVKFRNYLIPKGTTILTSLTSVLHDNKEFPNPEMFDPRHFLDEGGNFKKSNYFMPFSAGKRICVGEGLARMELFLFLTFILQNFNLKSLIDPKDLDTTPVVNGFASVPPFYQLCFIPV

The AC50 is the concentration giving half of the maximal activity seen. On to `S=C1NCCN1`, for which the compound was called inactive (in [1]; with Caspase-3 (Homo sapiens); in experiment [2]; in [3]; in experiment [4]; in experiment [6]). The compound was classed as inactive (with CYP2C8 (gene 1558); with CYP2E1 (gene 1571); in the experiment with CYP4A11 (gene 1579); in experiment [7]; in experiment [8]; in experiment [9]). Also, the compound was called inactive (in [10]; in experiment [11]; in [12]; with CYP3A5 (gene 1577); in [13]). The concentration at half-maximal activity (AC50) in experiment [5] is 10.3 µM (active).
Take `COc1cccc(C(=O)NN(C(=O)c2cc(C)cc(C)c2)C(C)(C)C)c1C`: the outcome (in experiment [1]; with Caspase-3 (Homo sapiens); in experiment [2]; in experiment [4]; in the experiment with CYP4A11 (gene 1579); in experiment [8]) was inactive. Further, the call (in experiment [9]; in experiment [10]; in [11]; with CYP3A5 (gene 1577); in experiment [14]; in [13]) was inactive. Besides, the concentration at half-maximal activity (AC50) was 18.7 µM (active) in experiment [3]; 1.16 µM (active) in experiment [5]; 1.49 µM (active) in experiment [6]; 3.61 µM (active) with CYP2C8 (gene 1558); 23.5 µM (active) with CYP2E1 (gene 1571); 1.81 µM (active) in experiment [7]. Besides, the half-maximal activity concentration (AC50) in [12] was 5.42 µM (active).
Regarding `CCc1cccc(C)c1N(C(=O)CCl)C(C)COC` (stereo unspecified), the call (in experiment [1]; with Caspase-3 (Homo sapiens); in experiment [2]; in [3]; in experiment [4]; with CYP2C9 (gene 1559)) was inactive. Besides, the result (in the experiment with CYP4A11 (gene 1579); in experiment [8]; in experiment [9]; in experiment [10]; in [11]; in experiment [12]) was inactive. In addition, the result (with CYP3A5 (gene 1577); in experiment [13]) was inactive. Moreover, the AC50 was 14.2 µM (active) in experiment [5]; 16 µM (active) in [6]; 50 µM (active) with CYP2E1 (gene 1571); 11.3 µM (active) in experiment [7]; 37.9 µM (active) in experiment [14].
